# ± gives the standard deviation.
# What was measured:
# [1] = tested on: MILI (PIWIL2) piRISC loaded with L1MC piRNA (26 nt); experiment: pre-steady-state target cleavage rate (min^-1); guide: L1MC piRNA 5'p-UAACUAAAUACUAUGCAAGCUGUAGG; higher = faster piRNA-guided slicing of the target
# Procedure, shortened: (§1)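 In Cleave-'n-Seq, a transcribed, DNA-blocked target RNA library (0.1 nM) was combined with 1 nM active affinity-purified piRISC bearing one synthetic guide, with or without 500 nM GTSF1 partner protein. Reactions ran in HEPES–potassium acetate buffer at 33 °C for 0–8 or 0–960 min. Uncleaved targets were sequenced and normalised to depth and to weakly complementary targets, three trials were pooled, and k3 was capped at 0.0001 min^-1. The pre-steady-state cleavage rate was obtained by fitting a burst-and-steady-state model.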
# [2] = tested on: EfPiwi piRISC loaded with L1MC piRNA (26 nt); experiment: pre-steady-state target cleavage rate (min^-1); auxiliary factor: 500 nM Ephydatia muelleri Gtsf1; guide: L1MC piRNA 5'p-UAACUAAAUACUAUGCAAGCUGUAGG; MIWI and MILI are mouse PIWI proteins and EfPiwi is from a freshwater sponge; tags in brackets are library labels; higher = faster piRNA-guided slicing of the target
# Procedure, shortened: as §1
# [3] = auxiliary factor: 500 nM mouse GTSF1
# [4] = auxiliary factor: none (no GTSF1)
Sequence,"pre-steady-state target cleavage rate [1, 3]","pre-steady-state target cleavage rate [1, 4]",pre-steady-state target cleavage rate [2]
UCCUGGAAGUCCUUGCAUAGUAUUUAGUUA,0.159 ± 0.018,0.00649 ± 0.0018,0.0092 ± 0.0031
UCCUGGUACAGGUUGCAUUGUAUUUAGUUA,0.175 ± 0.023,0.0117 ± 0.0031,0.0047 ± 0.0018
UCCUGCUACAGCUUGGAUAGUAUUUAGUUA,0.296 ± 0.017,0.0119 ± 0.0026,0.017 ± 0.0041
UCCUGCUACACCUUGCAUAGUAUUUAGUAA,0.192 ± 0.035,0.00445 ± 0.0026,0.00559 ± 0.0032
UCCUCCUACAGCUUGCAUAGUAUUUUCUAA,0.143 ± 0.028,0.00357 ± 0.0031,0.00565 ± 0.0036
UCCUGGAUCAGGUUGCAUAGUAAUUAGUUA,0.152 ± 0.015,0.00739 ± 0.0017,0.012 ± 0.005
UCCUCCUACAGCUUCGCAUAGUAUUUAGUUA,0.282 ± 0.015,0.00644 ± 0.0025,0.121 ± 0.032
UCCUGGAACAGGUUGCAUAGUUUUUAGUUA,0.0335 ± 0.0065,0.00467 ± 0.0021,0.00366 ± 0.0018
UCCUGCUAGAGCUUGCAUAGUAUUAAGUUA,0.256 ± 0.033,0.00303 ± 0.0024,0.00624 ± 0.0022
UCCUGGAUGUGCAUGCAUAGUAUUUAGAAA,0.0733 ± 0.013,0.00295 ± 0.0029,0.00304 ± 0.0022
UCCUGGAAGAGCUUGCAUAGUAUUUAGUAA,0.201 ± 0.014,0.00564 ± 0.0021,0.00426 ± 0.0021
UCCUGCUACAGCUUGCGUAGUAUUUAGUUA,0.206 ± 0.014,0.00688 ± 0.0029,0.0375 ± 0.011
UCCUGGAAGAGCUUGCUUAGUAUUUAGUUA,0.204 ± 0.016,0.0109 ± 0.0029,0.0135 ± 0.0043
UCCUGGAACAGCUUGCAUAGUAUUUACGUUA,0.204 ± 0.027,0.00654 ± 0.0028,0.00579 ± 0.0024
UCCUGCUACAGCUUGCAUAGUAUAAAGUUA,0.198 ± 0.025,0.00349 ± 0.0022,0.00347 ± 0.0022
UCCUCCUACAGCUUGACAUAGUAUUUAGUUA,0.267 ± 0.018,0.00554 ± 0.0024,0.016 ± 0.0056
UCCUCCUUCACCUUGCAUAGUAUUUAGUUA,0.212 ± 0.028,0.00635 ± 0.0025,0.0605 ± 0.021
UCCUGGAUCAGCUUGCAUUGUAUUAAGUUA,0.142 ± 0.016,0.00356 ± 0.0025,0.00314 ± 0.0017
UCCUGGAUGUGUCUUGCAUAGUAUUUAGUUA,0.072 ± 0.013,0.014 ± 0.004,0.113 ± 0.038
